In PubChem BioAssay:

system: wheat germ agglutinin (Triticum aestivum), Alexa647-labelled; assay: Alexa647-WGA lectin binding to printed small molecules – biochemical, small-molecule microarray, 635/667 nm fluorescence, artefact control for SMM control-protein annotation, profiling panel (AID 1140); details: WGA-A647 binding, 635 nm fluorescence, higher = more signal;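 further: score merges 667 nm feature emission with signal to noise over triplicate slides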

SMILES | composite z-score
COCC(=C=CC[C@@H](O)c1ccc(CO)o1)CCO | 0.43
CC(C)N1C(=O)c2ccccc2[C@@H](C(=O)NCCCN(C)C)[C@@H]1c1ccc(CO)cc1 | 0.705
C=C[C@@H](COC(C)=O)N(Cc1ccc([N+](=O)[O-])cc1)S(=O)(=O)c1ccc(Br)cc1 | 1.09
CC(C)C(=C=CC[C@@H](O)c1ccccc1OCCO)C[C@@H](O)c1ccccn1 | 0.21
C=CCNC(=O)[C@@H]1[C@H]2C(=O)O[C@H](c3ccccc3)[C@H](c3ccccc3)N2[C@H](c2ccc(O)cc2)[C@@]12C(=O)N(C(=O)OCCOC)c1ccccc12 | 0.795
CC(C)(C)OC(=O)CC[C@@]1(C(=O)NCCN2CCOCC2)N=C(c2ccc(OCCCO)cc2)O[C@@H]1c1ccccc1 | 1.22
N#Cc1ccc(NN2C(C(O)C3CCCCC3)C=CC3C(=O)N(c4ccccc4)C(=O)C32)cc1 (stereo not given) | 0.847
C=CCN1C(=O)[C@]2(O[C@H](CCO)[C@@H]([Si](C)(C)c3ccc(OC)cc3)[C@@H]2C)c2cc(NC(=O)[C@H](C)O)ccc21 | 0.394
O=C1O[C@H](c2ccccc2)[C@H](c2ccccc2)N2[C@H]1[C@@H](C(=O)N1CCN(c3ncccn3)CC1)[C@]1(C(=O)Nc3ccccc31)[C@H]2c1ccc(OCCO)cc1 | 0.0522
O=C1OCCC/C=C\[C@H]2OC34C=CCN(Cn5nnc6ccccc65)C(=O)[C@H]3N(CCCCCO)C(=O)[C@@H]4C12 (stereo not given in full) | -1.03
COc1cc2c(cc1OC)CN(C(=O)[C@@H]1[C@H]3C(=O)O[C@H](c4ccccc4)[C@H](c4ccccc4)N3[C@H](c3ccccc3OCCO)[C@@]13C(=O)Nc1ccc(C#CCNC(N)=O)cc13)CC2 | 0.856
COC(=O)[C@@]1(Cc2ccccc2)[C@H]2c3cc(C(=O)N4CCCC4)n(C)c3C[C@H]2CN1C(=O)c1ccccc1 | 1.06
O=C1O[C@H](c2ccccc2)[C@H](c2ccccc2)N2[C@H]1[C@@H](C(=O)Nc1nc3ccccc3s1)[C@]1(C(=O)Nc3ccccc31)[C@H]2c1ccc(O)cc1 | 0.705
CCN(CC)c1ccc(N2CC=CC34O[C@@H]5C=CCCOC(=O)C5[C@H]3C(=O)N(CCCCCO)[C@@H]4C2=O)cc1 (stereo not given in full) | 0.169
COCCOC(=O)N1C(=O)[C@@]2(c3cc(C#CCC(C(=O)OC)C(=O)OC)ccc31)[C@H](c1ccc(O)cc1)N1[C@H](c3ccccc3)[C@H](c3ccccc3)OC(=O)[C@H]1[C@@H]2C(N)=O | 0.252
NC(=O)NCC#Cc1ccc2c(c1)[C@]1(C(=O)N2)[C@H](C(=O)N2CCCCCCC2)[C@H]2C(=O)O[C@H](c3ccccc3)[C@H](c3ccccc3)N2[C@@H]1c1ccc(OCCO)cc1 | 1.36
CC(C)N1CC=CC23O[C@@H]4C=CCOC(=O)[C@@H]4[C@H]2C(=O)N(CCO)[C@@H]3C1=O (stereo not given in full) | -0.249
COc1ccc(CCNC(=O)[C@@]2(c3ccc([N+](=O)[O-])cc3)CC(=O)N(CC34CC5CC(CC(C5)C3)C4)[C@@H]2c2ccc(CO)cc2)cc1 | -0.037

SMILES | composite z-score
COCCOC(=O)N1C(=O)[C@@]2(c3ccccc31)[C@H](C(=O)NC[C@H](O)c1ccccc1)[C@H]1C(=O)O[C@H](c3ccccc3)[C@H](c3ccccc3)N1[C@@H]2c1ccc(OCCO)cc1 | 0.387
COc1ccc(C(O)C2C=CC3C(=O)NC(=O)C3N2Nc2ccccn2)cc1OCc1ccccc1 (stereo not given) | 0.532
COCCOC(=O)N1C(=O)[C@@]2(c3cc(C#CC4=CCCCC4)ccc31)[C@H](C(=O)NC[C@H](O)c1ccccc1)[C@H]1C(=O)O[C@H](c3ccccc3)[C@H](c3ccccc3)N1[C@@H]2c1ccc(O)cc1 | 0.845
COc1ccc([Si](C)(C)[C@@H]2[C@@H](CCn3cc([C@H](O)c4ccccc4)nn3)O[C@]3(C(=O)N(Cc4ccc(N5C(=O)c6cccc7cccc5c67)cc4)c4ccccc43)[C@H]2C)cc1 | -0.101
[N-]=[N+]=NCc1ccccc1C[C@]1(C(=O)O)N=C(c2ccc(OCCCO)cc2)O[C@H]1c1ccccc1CN=[N+]=[N-] | 1.08
CC(C)NC(=O)[C@@H]1c2ccccc2C(=O)N(Cc2ccccc2)[C@H]1c1ccc(CO)cc1 | 0.826
COCCOC(=O)N1C(=O)[C@@]2(c3cc(C#CCNC(N)=O)ccc31)[C@H](c1ccccc1OCCO)N1[C@H](c3ccccc3)[C@H](c3ccccc3)OC(=O)[C@H]1[C@@H]2C(N)=O | 0.305
O=C1C2C=CC(C(O)c3ccc(B(O)O)cc3)N(Nc3ccccc3)C2C(=O)N1c1ccccc1 (stereo not given) | -0.0504
COC(=O)[C@@]1(Cc2ccc(F)cc2)[C@H]2c3cc(C(=O)N(C)C)n(CCc4ccccn4)c3C[C@H]2CN1C(=O)c1ccccc1 | -0.108
Cc1ccc(S[C@]2(C(=O)NC3CC3)CC(=O)N(Cc3ccccc3)[C@@H]2c2ccc(CO)cc2)cc1 | 0.222
O=C1C2C=CC(C(O)c3ccc(F)cc3)N(Nc3ccccc3)C2C(=O)N1c1ccccc1 (stereo not given) | 0.684
Cc1cc(C)c(C(O)C2C=CC3C(=O)N(C)C(=O)C3N2Nc2ccccc2)c(C)c1 (stereo not given) | 0.847
[N-]=[N+]=NCc1ccccc1C[C@]1(C(=O)NCCN2CCOCC2)N=C(c2ccc(OCCCO)cc2)O[C@H]1c1ccccc1N=[N+]=[N-] | 0.976
O=C(OCCF)C1=CCC(c2cccc(Cl)c2)O1 (stereo not given) | 0.177
[N-]=[N+]=NCc1ccccc1C[C@]1(C(=O)NCC(O)CO)N=C(c2ccc(OCCCO)cc2)O[C@H]1c1ccccc1N=[N+]=[N-] (stereo not given in full) | 0.541
COCC1=C2[C@@H](CCc3ccccc3)OB(O)C[C@@H]2[C@@H]2C(=O)N(Cc3ccccc3)C(=O)[C@@H]2C1 | 0.397
[N-]=[N+]=Nc1ccccc1[C@H]1OC(c2ccc(OCCCO)cc2)=N[C@@]1(CCS(=O)(=O)c1ccccc1)C(=O)O | 0.85
